The record followed here is PubChem BioAssay AID2012 (Sanford-Burnham Center for Chemical Genomics, 2009).

In general, inhibition refers to the drop in the measured response relative to a control, in per cent.

Each structure is given as a SMILES string. The whole screen tested about 290,000 compounds, of which about 2,700 (0.93%) were called active. The sample holds actives, similar compounds and a random draw of the others, so the mix is not that of the screen. How the calls were made is not given here.

The assay concerns the target Eukaryotic translation initiation factor 4H (Homo sapiens) (UniProt Q15056). Put plainly: eIF4H binding inhibition – biochemical, uHTS, fluorescence polarization, translation initiation inhibitor project, primary screen (AID 2012).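 Further: calls also rest on retests at 20 µM and on dose response follow-up.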 The following applies: eIF4H fluorescence polarization binding assay, stronger effect = higher value.

On to `Cc1cc(OC(C)C(=O)NC2CC(C)(C)NC(C)(C)C2)c2c(C)cc(=O)oc2c1` (stereo not drawn), for which the inhibition (at 35 µM) was -0.9% (inactive).

Consider `CCC(C(=O)NC1CCCC1)N(C(=O)Cn1nnc(-c2ccc(C)o2)n1)c1ccc(OC)c(OC)c1` (stereo not drawn), for which the inhibition (at 35 µM) is 5.7% (inactive).

With `CN(C(=O)CCNC(=O)Cn1ccc2ccccc2c1=O)c1ccc(Br)cc1`, for the setting “at 35 µM”, the inhibition is 1.5% (inactive).

As for `O=C1OC(/C=C/c2ccccc2)=NC/1=C/c1ccco1`, the inhibition by setting is: (at 35 µM) 76.9% (inactive); (confirmation average, at 20 µM) 4.3%.

On to `Cc1cc(=O)oc(C)c1C(=O)NCc1ccc(F)cc1`, for which the inhibition (at 35 µM) is 0.5% (inactive).

For `CCN1CCN(CCNC(=O)c2ccc3c(c2)NC(=O)/C(=C\c2ccc(OC)c(OC)c2)S3)CC1`, the inhibition (at 35 µM) was 22.4% (inactive).

As for `O=C(/C=C/Sc1ncn[nH]1)c1ccc(Cl)cc1`, the inhibition is, setting by setting: (at 35 µM) 60.7% (active); (confirmation average, at 20 µM) 65.7%.

With `Cc1ccc(C)c(SCc2nc3sc(C(=O)O)c(C)c3c(=O)[nH]2)c1`, where the note is “at 35 µM”, the inhibition was 2.9% (inactive).

On to `CN(C)S(=O)(=O)c1ccc(N/C=C(\[N+](=O)[O-])S(=O)(=O)c2ccccc2)cc1`, for which, under “at 35 µM”, the inhibition was -0.3% (inactive).

Turning to `COc1cccc(NC(=O)C(=O)c2cn(CC(=O)N3CCOCC3)c3ccccc23)c1`, the inhibition (at 35 µM) was -12.2% (inactive).

In the case of `CC(c1ccccn1)N(C)C(=O)c1ccc2nc(Cc3cccc(Cl)c3)oc2c1` (stereo not drawn), the inhibition (at 35 µM) is -0.5% (inactive).

As to `Cc1cc(C(=O)CSc2nc(N)cc(=O)[nH]2)c(C)n1Cc1ccco1`, the inhibition (at 35 µM) was 43.2% (inactive).

Turning to `COc1ccc(Cc2nnc(NC(=O)c3ccc(OC)cc3OC)s2)cc1`, where the note is “at 35 µM”, the inhibition was 4.9% (inactive).

For the molecule `COc1ccc(CSc2nnnn2-c2ccc(O)cc2)cc1F`, under “at 35 µM”, the inhibition is -12% (inactive).

With `Clc1ccccc1CSc1nnc(-c2ccco2)c(-c2ccco2)n1`, the inhibition was 96.6% (active) (at 35 µM) and 94.4% (confirmation average, at 20 µM).

Regarding `CC(C(=O)Nc1ccc(O)c(C(=O)O)c1)N1C(=O)/C(=C/c2cccs2)SC1=S` (stereo not drawn), the inhibition (at 35 µM) is -4.3% (inactive).

For `Cc1ccc(C(=O)O)cc1-c1ccc(/C=C2\SC(=O)N(CC(=O)Nc3ccc4c(c3)OCO4)C2=O)o1`, the inhibition (at 35 µM) is 59.7% (active).

As to `Cc1nn(Cc2ccccc2)c(C)c1NS(=O)(=O)c1ccccc1`, the inhibition (at 35 µM) is -5.2% (inactive).

Turning to `O=C(/C=C/c1ccc2c(c1)OCO2)NCc1ccc(F)cc1`, the inhibition (at 35 µM) is 4.7% (inactive).

For the molecule `C=CCn1c(SCc2csc(C)n2)nc2scc(-c3ccc(C)o3)c2c1=O`, where the note is “at 35 µM”, the inhibition was 4.9% (inactive).

In the case of `Cc1c(C2=CCN(S(=O)(=O)c3ccc(Cl)cc3)CC2)c2ccccc2n1C`, the inhibition by setting is: (at 35 µM) 91.5% (active); (confirmation average, at 20 µM) 99.6%.

Turning to `Cc1ccc2[nH]c(=O)c(CN(C)S(=O)(=O)c3cccc4nonc34)cc2c1`, under “at 35 µM”, the inhibition was -5.4% (inactive).

In the case of `CCOc1ccc(-n2cnnn2)cc1S(=O)(=O)N1CCC(C)CC1C` (stereo not drawn), the inhibition is 3.6% (active) (at 35 µM) and 90.8% (confirmation average, at 20 µM).

`O=S(=O)(c1ccc(F)cc1)N1CC=C(c2ccccc2)CC1`: for the setting “at 35 µM”, the inhibition is -1.4% (inactive).

In the case of `COc1ccc(OC)c(Nc2nc(-c3ccc(O)c(O)c3)cs2)c1`, the inhibition (at 35 µM) is 65.5% (active).

Consider `CCCC(=O)C1CCN(Cc2ccccc2)CC1`, for which the inhibition (at 35 µM) was 7.7% (active) and the inhibition (confirmation average, at 20 µM) was 89.5%.

As to `N/C(=N\OS(=O)(=O)c1cccc([N+](=O)[O-])c1)c1ccncc1`, the inhibition by setting is: (at 35 µM) 73.8% (active); (confirmation average, at 20 µM) 88.7%.

For `O=C1NC(c2cccc(Cl)c2)Nc2ccccc21` (stereo not drawn), the inhibition (at 35 µM) was -8.5% (inactive).

With `CC(C)(C)C(=O)OCc1nc(-c2ccc(O)c(O)c2)cs1`, where the note is “at 35 µM”, the inhibition was 1.2% (inactive).

Turning to `CNc1nc(-c2ccccc2)cc(-c2ccccc2)n1`, the inhibition (at 35 µM) was -3.9% (inactive).

Regarding `Clc1c(OCCCn2ccnc2)ccc2ccccc12`, for the setting “at 35 µM”, the inhibition was 1.6% (inactive).

In the case of `CC(=O)N1CCN(c2ccccc2NC(=S)NC(=O)c2cc3ccccc3o2)CC1`, the inhibition (at 35 µM) was -11.7% (inactive).

For the molecule `O=c1[nH]c(/C=C\c2cccc(C(F)(F)F)c2)nc(O)c1[N+](=O)[O-]`, the inhibition (at 35 µM) was 3.5% (inactive).

As to `O=C(CCCN1C(=O)/C(=C/c2ccco2)SC1=S)Nc1ccccc1`, the inhibition by setting is: (at 35 µM) 77.4% (inactive); (confirmation average, at 20 µM) 3.8%.

Regarding `c1coc(-c2nc3nc4ccccc4n3nc2-c2ccco2)c1`, the inhibition (at 35 µM) is 73.4% (active).

Take `COc1ccc(/C=C2\SC(=S)N(CCCC(=O)NC3CCCC3)C2=O)cc1OC`: the inhibition (at 35 µM) was 48.7% (inactive).

For the molecule `Cc1nc(N2CCOCC2)sc1C(=O)NN`, the inhibition (at 35 µM) is 0.1% (inactive).

Regarding `O=C(COc1ccc([N+](=O)[O-])cc1)Nc1ccc(N2CCCC2)cc1`, for the setting “at 35 µM”, the inhibition was 13.8% (inactive).

For the molecule `Cc1ccc(C(C)C)cc1OCC(=O)Nc1ccccc1N1CCCC1`, the inhibition (at 35 µM) is -15.8% (inactive).

As to `CN(C(=O)C1CCN(c2ncnc3c2nc2n3CCCCC2)CC1)C1CCCCC1`, the inhibition (at 35 µM) was -2.5% (inactive).

On to `Cc1ccc(OCc2cc(C(=O)N(C)CCn3ccnc3C)no2)cc1C`, for which the inhibition (at 35 µM) was -8.6% (inactive).

As for `CC(=O)c1ccc(NC(=O)CCc2nnc3ccc(NCc4ccco4)nn23)cc1`, the inhibition (at 35 µM) is 38.5% (inactive).

As to `CCOC(=O)CC1(NC(=O)c2cc(COc3cncc(Cl)c3)on2)CCCCC1`, where the note is “at 35 µM”, the inhibition is -10.4% (inactive).

Take `CCOc1ccc(N(C)Cc2cc(=O)oc3ccc(OC)cc23)cc1`: for the setting “at 35 µM”, the inhibition is 4.8% (inactive).

For the molecule `C=CCOc1ccc(C(=O)Nc2ccccc2C(=O)N2CCCC2)cc1`, the inhibition (at 35 µM) is 0.5% (inactive).

Take `CCc1c(C)nc2cc(-c3cccs3)[nH]n2c1=O`: the inhibition (at 35 µM) was 4.5% (inactive).

`O=C(OCc1cc2ccccc2[nH]c1=O)c1cccnc1`: the inhibition (at 35 µM) is -7.3% (inactive).

With `Cc1ccc(N2NC(=O)/C(=C/C=C/c3ccco3)C2=O)cc1C`, the inhibition (at 35 µM) is 45.7% (inactive).

In the case of `COCCn1cnc2c1c(=O)n(CC(=O)NN)c(=O)n2Cc1ccccc1`, the inhibition (at 35 µM) was -8.7% (inactive).

On to `CCc1ccc(NC(=O)CN2CCC(C(=O)c3ccc(OC)cc3)CC2)cc1`, for which, where the note is “at 35 µM”, the inhibition was -2.2% (inactive).
